Bioassay records as filed in PubChem BioAssay.
Sampled rows, rich in hits. Any-hit rate of the full collection: about 5.8%.
Luciferase inh – qHTS Assay for Inhibitors of Firefly Luciferase; actives 2.2% (n = 72,000); Luciferin 4-monooxygenase (Photinus pyralis), P08659; purified firefly luciferase, luminescence, 8 min; Potency, µM (titrated, usually from 57.1 µM), for the others: at the highest dose activity change, negative = inhibition, actives largely listed as inhibitors; further: on the % scale 0 is the no-effect control and ±100 the full control effect; nearly all actives have a fitted effect of over 40% in size
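Inhibition of light generation by firefly luciferase from ATP and luciferin was profiled with concentration-response curves per sample, ATP held at 10 uM within the enzyme's linear range. Plates were read by luminescence after an 8-minute ambient incubation.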
Bst PK mod – Pyruvate Kinase. AID 361, 2006. Potency, µM. actives 1.2% (n = 51,000). purified pyruvate kinase, luminescence ATP production; ribose 5-phosphate activator present at AC10; in the data active means potency below about 11 µM; inconclusive means mostly about 12 µM to 25 µM;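 the screen sought inhibitors and activators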;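 further: scaled between full activation by ribose 5 phosphate and full inhibition by luteolin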
TSHR agonist – qHTS Assay for Agonists of the Thyroid Stimulating Hormone Receptor | Thyrotropin receptor (Homo sapiens), P16473 | HEK293-CNG-TSHR cells (CNG channel as cAMP sensor), membrane potential dye, cAMP | Potency, µM (top dose mostly 57.1 µM), without a hit: at the highest dose activation, hits mostly activators | actives 0.48% (n = 73,000) | AID 926, 2007; active means well fitted activation curve with a large enough effect in the main read-out, with a control signal flat, not every such curve was filed as active; inconclusive means small, poorly fitted or top-dose-only effect, or a change in a side signal; inactive means no such curve, though single readings can be large or run the other way; % of control where 0% means no effect;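 further: the control signal comes from parental cells without the receptor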
Target sequence (P16473 whole entry, looked up): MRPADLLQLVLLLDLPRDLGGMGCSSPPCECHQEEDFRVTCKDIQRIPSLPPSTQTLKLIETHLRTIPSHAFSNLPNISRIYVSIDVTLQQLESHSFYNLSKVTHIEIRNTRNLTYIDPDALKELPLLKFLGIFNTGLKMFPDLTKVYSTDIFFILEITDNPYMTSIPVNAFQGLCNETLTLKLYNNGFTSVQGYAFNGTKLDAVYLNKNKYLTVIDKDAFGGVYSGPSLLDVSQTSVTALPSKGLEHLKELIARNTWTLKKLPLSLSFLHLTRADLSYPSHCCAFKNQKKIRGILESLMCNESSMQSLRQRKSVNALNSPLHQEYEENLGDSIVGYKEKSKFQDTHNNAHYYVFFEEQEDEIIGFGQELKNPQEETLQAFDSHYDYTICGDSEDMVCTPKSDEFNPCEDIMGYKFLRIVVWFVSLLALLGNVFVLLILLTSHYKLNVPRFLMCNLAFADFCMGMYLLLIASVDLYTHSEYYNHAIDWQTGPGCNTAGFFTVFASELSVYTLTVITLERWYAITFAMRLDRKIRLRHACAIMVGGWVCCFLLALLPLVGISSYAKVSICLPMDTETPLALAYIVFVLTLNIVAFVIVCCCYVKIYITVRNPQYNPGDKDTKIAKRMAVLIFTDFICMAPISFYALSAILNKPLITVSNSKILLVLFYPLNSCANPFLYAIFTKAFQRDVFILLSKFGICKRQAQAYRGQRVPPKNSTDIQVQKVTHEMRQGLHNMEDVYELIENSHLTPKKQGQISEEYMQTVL
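HEK 293 cells stably expressing TSHR and a cAMP-gated CNG channel; parental CNG-only cells as counterscreen. Cells preloaded 60 min with membrane potential dye plus 100 uM RO 20-1724, then compound 30 min; fluorescence read at 590 nm.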
HEK293 cAMP ctrl – qHTS Assay for Agonists of the Thyroid Stimulating Hormone Receptor: Activators of Intracellular cAMP Concentrations in Parental HEK 293 | actives 2.5% (n = 73,000) | parental HEK293 CNG cAMP sensor, membrane potential fluorescence | Potency, µM (titrated, usually from 57.1 µM), without a hit: top-dose activation, most hits filed as activators | AID 938, 2007; further: % of control where 0% means no effect; nearly all actives have a fitted effect of over 55% in size
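Parental HEK 293 cells stably expressing a cAMP-gated CNG channel were loaded with membrane potential dye containing 100 uM RO 20-1724 for 60 min. Compound added for 30 min; depolarization read as fluorescence intensity at 590 nm.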
GBA activity – Glucocerebrosidase | purified enzyme, resorufin glucoside fluorescence (screen aimed at inhibitors), 20 min | Potency, µM | actives 1.1% (n = 48,000); in the data active means potency below about 15 µM; inconclusive means mostly about 16 µM to 33 µM;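 further: the screen sought inhibitors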
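Wild-type enzyme at 0.2 nM final in 50mM citric acid/KH2PO4, 10mM sodium taurocholate, 0.01% tween-20, pH 5.9, with resorufin beta-D-glucopyranoside at 30 uM final. Compounds titrated, 20 min at RT, red fluorescence read; AC50 from titration.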
Active calls of the source: *; i = inactive; ? = inconclusive; · = no result shown; ! = not confirmed by another sample; [ ] = remark or other dose. Unless noted, the call rests on the fitted dose curve; in most records, active means well fitted curve in the direction sought with a large enough effect; inconclusive means small, poorly fitted or top-dose-only effect, or another doubt; inactive means no such curve, though single readings can be large; an effect the other way counts as inactive or inconclusive. Potency means the concentration at half of the fitted maximal effect.

SMILES | Luciferase inh | Bst PK mod | TSHR agonist | HEK293 cAMP ctrl | GBA activity
COCCn1nnnc1CN(Cc1cccnc1)Cc1cc2cc(OC)ccc2[nH]c1=O | 0.6% | >57 | -3.9% | 8.0% | >76.9
CC(C)Nc1ncnc2c1cnn2-c1ccc(Cl)cc1 | 2.51µM* | · | -10.3% | -9.6% | ·
CNCCCC1c2ccccc2C=Cc2ccccc21 | -0.2%[25.5 µM] | >25.6 | -4.8%[25.6 µM] | -1.0%[25.6 µM] | ·
COc1ccccc1N1CCN(C(c2cccs2)c2nnnn2C2CCCC2)CC1 (stereo not given) | 1.8% | >57 | ? | 12.6µM* | >76.9
CCC(=O)NCCC(c1ccco1)c1ccccc1OC (stereo not given) | -2.0% | >57 | 11.2% | 16.4% | >76.9
CCc1nnc(NC(=O)CSc2nnc(CNc3ccc(Cl)cc3)o2)s1 | 3.2% | >57 | -0.3% | 7.7% | 15.3*
Brc1ccccc1-c1nnc(COc2ncnc3c2cnn3-c2ccccc2)o1 | 1.5% | >57 | ? | 25.1µM* | >76.9
CC(C)c1ccc(NC(=O)c2csnn2)cc1 | 5.01µM* | i | -5.3% | -14.1% | i
CCn1c(SCC(=O)N2CCCc3ccccc32)nc2ccccc2c1=O | -0.2% | >57 | ? | 10µM* | >76.9
CCC(C)(C)n1nnnc1CN(Cc1cccs1)Cc1cc2cc(OC)ccc2[nH]c1=O | 1.1% | >57 | ? | 15.8µM* | i
O=C(Nc1ccc(N2CCCC2)cc1)c1ccc(Br)o1 | 2.51µM* | · | 0.7%[11.4 µM] | -10.7%[11.4 µM] | ·
C[C@@]1(O)C(O)[C@@H](CO)O[C@H]1n1cnc2c(NC3CCCC3)nc(Cl)nc21 (stereo not given in full) | · | · | -0.3% | 3.7% | ·
COc1ccc(Nc2cc(C(=O)NCCCN3CCN(C)CC3)c3ccccc3n2)cc1OC | 25.1µM* | i | ? | ? | >76.9
CCOc1ccccc1OCc1nn2c(-c3ccc(C)cc3)nnc2s1 | -2.4% | ? | ? | 25.1µM* | >76.9
c1ccc(-c2nnc(Cn3c4ccccc4c4nc5ccccc5nc43)o2)cc1 | 1.5% | >57 | ? | ? | >76.9
Brc1ccccc1-c1nnc(CSc2nnnn2-c2ccccc2)o1 | 1.5% | >11.4 | -1.9%[11.4 µM] | 20.5% | ·
O=S(=O)(NC1CCCCC1)c1cccc(-c2nnc(-c3ccccc3)o2)c1 | 0.4% | · | ? | 20µM* | ·
Cc1ccccc1NC(=O)CSC(N)=O | -7.6% | >57 | -25.7% | -8.9% | >76.9
CN(C)c1ncc2nc(CCc3ccccc3)c(=O)n(CCC#N)c2n1 | -1.1%[11.4 µM] | · | ? | ? | ·
O=C(NCCN1CCCC1)c1ccc(Cc2nc3ccccc3[nH]2)cc1 | · | · | -1.9% | -9.4% | ·
Cn1c(=NC(=O)C2CCN(S(=O)(=O)c3cccs3)CC2)sc2ccccc21 | 2.4% | >57 | 25.1µM* | 13.6% | >76.9
CCOC(=O)c1cnc(-n2nc(C)cc2C)nc1N1CCOCC1 | 1.0% | · | 9.8% | 1.0% | >76.9
O=C(Nc1nc(-c2ccc(Cl)s2)cs1)c1cccs1 | -22.4% | ? | ? | 25.1µM* | i
CCOC(=O)c1cnc(-n2nc(C)cc2C)nc1N(C)C | 12.6µM* | 11.1* | 5.7% | 6.8% | >76.9
CNCCCC12CCC(c3ccccc31)c1ccccc12 | -1.5%[25.5 µM] | >25.6 | ? | 39.8µM*! | ·
SMILES | Luciferase inh | Bst PK mod | TSHR agonist | HEK293 cAMP ctrl | GBA activity
Clc1cccc(-c2nnc(-c3ccccc3)o2)c1 | 5.01µM* | · | ? | ? | ·
Cc1cccc(NC(=O)Nc2cccc(F)c2)n1 | -7.0% | · | 26.6% | 28.8% | ·
O=C(CSc1nc(Nc2ccccc2)nc(N2CCOCC2)n1)Nc1ccc2c(c1)OCCO2 | -2.2% | >57 | 25.1µM* | 9.7% | >76.9
COc1ccc(NC(=O)Nc2ccc(C(=O)N3CCOCC3)cc2)cc1 | -0.9% | >57 | -2.6% | -2.4% | >76.9
CCCC12CN3CC(C)(CN(C1)C3c1ccc(OC(C)C)cc1)C2=O (stereo not given) | 1.9% | >57 | 21.5% | 11.2% | 1.97*
O=C(O)CCC(=O)Nc1nc(-c2ccccc2)cs1 | 1.2% | >57 | -2.6% | 12.4% | >76.9
Cc1ccccc1NS(=O)(=O)c1cccc(-c2nnc(-c3ccccc3)o2)c1 | -0.7% | · | ? | 6.31µM* | ·
Clc1ccc(Cl)c(SCCCN2CCNCC2)c1 | 3.1%[11.4 µM] | · | 3.1%[11.4 µM] | 6.6%[11.4 µM] | ·
O=C1C[C@H]2OCC=C3CN4CC[C@@]5(C(=O)O)[C@H](N1)[C@H]2[C@H]3C[C@H]45 | 3.1%[11.4 µM] | · | 1.3%[11.4 µM] | -6.1%[11.4 µM] | ·
CCOC(=O)OCC1OC(C#CC(C)(C)C)C=CC1OC(=O)OCC (stereo not given) | · | · | 2.7%[11.4 µM] | -2.2%[11.4 µM] | ·
COc1ccc2cc3c(N)c(C(=O)N4CCCC4)sc3nc2c1 | ? | ? | -15.2% | 1.9% | >76.9
Cc1c(-c2nc(N)nc(Nc3ccccc3F)n2)oc2ccccc12 | 12.6µM* | · | 23.8% | 14.8% | ·
